High-throughput results (PubChem)
BoNT F protease = BoNT F light chain protease inhibition; Multiplex microsphere protease cleavage assay, flow cytometry; inhibition, % at 10 µM; 360,000 tested, 0.22% active; AID 588497; in the data active means inhibition above about 35%, passing the limit was not always enough; inconclusive means no clear call, values can overlap the other calls; further: plate controls were buffer without enzyme for full effect and enzyme alone for no effect
Anthrax LF inh2 = anthrax lethal factor protease inhibition; inhibition, % at 10 µM; 360,000 tested, 0.12% active; multiplex microsphere protease cleavage assay, LF; P15917; further: plate controls were buffer without enzyme for full effect and enzyme alone for no effect
BoNT A protease = inhibitors of Botulinum neurotoxin A light chain protease | 360,000 tested, 0.17% active | multiplex microsphere protease substrate cleavage, flow cytometry | inhibition, % at 10 µM | AID 588499; further: plate controls were buffer without enzyme for full effect and enzyme alone for no effect
PfHsp40 rescue = rescue of PfHsp40-mediated yeast toxicity; growth rescue, % at 12.5 µM; S. cerevisiae expressing PfHsp40, growth rescue, ATP luminescence; AID 504582; 340,000 tested, 0.68% active; in the data active means growth rescue above about 28%, passing the limit was not always enough; inconclusive means no clear call, values can overlap the other calls;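 further: yeast W303a lacking pdr1 and pdr3 grown in galactose medium; growth measured after three days at 30 °C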
MazEF act = activators of E. coli MazEF toxin-antitoxin RNase; P0AE70; FAM/BHQ RNA-DNA oligo cleavage fluorescence, 5 h; activation, % at 20 µM; 350,000 tested, 0.32% active; in the data active means activation above about 50%
Target sequence (P0AE70 whole entry, looked up): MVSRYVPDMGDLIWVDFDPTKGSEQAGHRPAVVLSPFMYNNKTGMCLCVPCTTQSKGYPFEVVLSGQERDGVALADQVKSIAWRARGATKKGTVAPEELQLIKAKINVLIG
Autofluor counter = compound fluorescence in toxin protease inhibitor counterscreen; compound autofluorescence counterscreen, microsphere flow cytometry; active compounds read high; fluorescence intensity (concentration not given with the values); 360,000 tested, 3.1% active; in the data active means fluorescence intensity above about 16000; inconclusive means no clear call, values can overlap the other calls
The depositor's hits bear a star; i = inactive; ? = inconclusive; . = no result shown. Hits are enriched below; roughly 4.3% of the tested compounds scored in any of these assays. Unless noted, no stated cut-off is given here; in the data, active means inhibition above about 30%; inconclusive means no clear call, values can overlap the other calls; inactive means below that.

SMILES | BoNT F protease | Anthrax LF inh2 | BoNT A protease | PfHsp40 rescue | MazEF act | Autofluor counter
CC(C)(C)C(=O)CNS(=O)(=O)c1ccc(S(=O)(=O)NC2CC2)cc1 | 34 | -10 | 1 | 2 | 8 | 3406
COc1ccc(NC(=O)C(=O)NCCN2CCN(C(=O)c3cccs3)CC2)cc1 | 20 | -2 | 1 | 58* | 6 | 3303
CSc1ccccc1NC(=O)COc1ccc(S(=O)(=O)N2CCCC2)cc1 | -6 | 0 | -3 | 0 | 2 | 22225*
COc1ccc(C)cc1NC(=O)COC(=O)c1ccc2c(c1)OCCO2 | 9 | 0 | 3 | 2 | -5 | 7771
O=C(CSc1nc2cc(Cl)ccc2s1)NCc1ccc2c(c1)OCO2 | 4 | 0 | 0 | -1 | 63* | 1885
CCOC(=O)c1ccc(Cl)c(S(=O)(=O)N2CCCC2)c1 | -2 | 2 | -3 | -2 | 20 | 3152
O=C(NCCc1ccccn1)c1cc(-c2cccc3ccccc23)nc2ccccc12 | 1 | 0 | 0 | 2 | -12 | 2549
Cc1ccc(C2C3CN(C(C)C)CC=C3C(C#N)=C(N)C2(C#N)C#N)cc1 (stereo unspecified) | 4 | 0 | 3 | -1 | 156* | 6126
O=C(COC(=O)c1ccc(S(=O)(=O)N2CCCCCC2)cc1)NCc1ccc(Cl)cc1 | -11 | -3 | 0 | -2 | -18 | 3483
COc1ccc(OCc2nnc(SCC(N)=O)n2N)cc1 | 4 | 6 | 0 | 0 | 22 | 2892
COC(=O)c1ccc(-n2c(C)cc(/C=N/n3cnnc3)c2C)cc1 | 0 | 0 | 1 | 0 | 5 | 3597
COc1ccc(-c2noc(CCCC(=O)Nc3ccc(C(N)=O)cc3)n2)cc1 | -5 | 0 | -5 | -1 | -2 | 22075*
CNC(=O)NC(=O)CSc1ccc(S(=O)(=O)N2CCOCC2)cn1 | -5 | 0 | -1 | 33* | 0 | 3663
CC1(C)Cc2c(C#N)c(NCCN3CCOCC3)nc(-c3ccco3)c2CO1 | 1 | -6 | 2 | -1 | 7 | 21315*
CCOC(=O)c1cnn2c(C(F)(F)F)cc(-c3ccco3)nc12 | -4 | 4 | 0 | -1 | 6 | 5098
S=c1[nH]nc(C2CCCCC2)n1/N=C/c1cccs1 | -4 | 0 | ? | -1 | 5 | 23451*
COc1ccc(C(=O)Nc2cc(OC)c(Cl)cc2OC)cc1 | -10 | -9 | 0 | 2 | -4 | 4944
O=C(NNc1nc2cc3c(cc2s1)OCO3)c1ccccc1 | -10 | -12 | 0 | 0 | 0 | 5968
Cn1c(SCc2nc(-c3ccccc3)no2)nnc1-c1cccs1 | 5 | -7 | ? | 0 | -2 | 20460*
COc1ccccc1C1=CC(=O)CC(C)(C)C1=O | 1 | -16 | 0 | -1 | 8 | 4049
O=C(O)CCN1C(=O)c2ccc(Oc3ccc4c(c3)C(=O)N(CCC(=O)O)C4=O)cc2C1=O | 0 | -2 | 0 | 0 | 2 | 19401*
COc1cc(NC(=S)NC(C)=O)ccc1NC(=O)C(C)C | -4 | -2 | -3 | -1 | 0 | 16967*
COc1ccc(N=C2SCC(c3ccc([N+](=O)[O-])cc3)=NN2CCO)cc1 | ? | 0 | -2 | 7 | 7 | 4275
NCCCCCNC(=O)c1[nH]cnc1C(=O)N[C@@H](Cc1ccccc1)C(=O)OCc1ccccc1 | -15 | -5 | 0 | 6 | 13 | 4022
Cc1ccc(S(=O)(=O)N2CCC(C(=O)NCc3ccncc3)CC2)cc1 | 1 | 0 | 2 | 0 | 7 | 21375*
SMILES | BoNT F protease | Anthrax LF inh2 | BoNT A protease | PfHsp40 rescue | MazEF act | Autofluor counter
COc1cc(C(=O)Nc2ccc3c(c2)OCCO3)c(-n2cnnn2)cc1OC | -1 | -2 | 0 | 0 | -6 | 22353*
COc1ccc(N/C=C\C(=O)c2ccc(Br)cc2)cc1OC | -1 | 0 | 0 | 0 | 9 | 2432
COc1ccccc1S(=O)(=O)N(C)C[C@@H]1Oc2ncc(-c3ccc(C)cc3)cc2C(=O)N([C@H](C)CO)C[C@@H]1C | -1 | -7 | 0 | . | 9 | 2781
NS(=O)(=O)c1ccc(NC2=CC(=O)C(=O)c3ccccc32)cc1 | -24 | -10 | -2 | 1 | -1 | 3495
Nc1cc(N)nc(SCC(=O)NCC2CCCO2)n1 (stereo unspecified) | -1 | -1 | ? | -1 | -3 | 20538*
Cc1c(NS(=O)(=O)c2cccc(C(=O)NCc3cccc(Cl)c3)c2)c(=O)n(-c2ccccc2)n1C | -11 | -4 | -1 | 0 | 2 | 3948
O=C1C(Cl)=C(N2CCCC2)C(=O)N1c1ccc(F)cc1 | 8 | -12 | -1 | 0 | -4 | 3371
